Columns and labels:
Test in all cases: log2 ratio of Biotin-Ahx-Ub-VS probe labelling (fragment/DMSO); higher = less target engagement (more negative = stronger competition), active = hit call of the paper (q ≤ 0.05, log2 ratio ≤ -1)
Settings in all cases: compound concentration: 200 uM; treatment time: 3 h
[1] = biological target: T1, ALG13 (UniProt Q9NP73)
T1 sequence (whole entry): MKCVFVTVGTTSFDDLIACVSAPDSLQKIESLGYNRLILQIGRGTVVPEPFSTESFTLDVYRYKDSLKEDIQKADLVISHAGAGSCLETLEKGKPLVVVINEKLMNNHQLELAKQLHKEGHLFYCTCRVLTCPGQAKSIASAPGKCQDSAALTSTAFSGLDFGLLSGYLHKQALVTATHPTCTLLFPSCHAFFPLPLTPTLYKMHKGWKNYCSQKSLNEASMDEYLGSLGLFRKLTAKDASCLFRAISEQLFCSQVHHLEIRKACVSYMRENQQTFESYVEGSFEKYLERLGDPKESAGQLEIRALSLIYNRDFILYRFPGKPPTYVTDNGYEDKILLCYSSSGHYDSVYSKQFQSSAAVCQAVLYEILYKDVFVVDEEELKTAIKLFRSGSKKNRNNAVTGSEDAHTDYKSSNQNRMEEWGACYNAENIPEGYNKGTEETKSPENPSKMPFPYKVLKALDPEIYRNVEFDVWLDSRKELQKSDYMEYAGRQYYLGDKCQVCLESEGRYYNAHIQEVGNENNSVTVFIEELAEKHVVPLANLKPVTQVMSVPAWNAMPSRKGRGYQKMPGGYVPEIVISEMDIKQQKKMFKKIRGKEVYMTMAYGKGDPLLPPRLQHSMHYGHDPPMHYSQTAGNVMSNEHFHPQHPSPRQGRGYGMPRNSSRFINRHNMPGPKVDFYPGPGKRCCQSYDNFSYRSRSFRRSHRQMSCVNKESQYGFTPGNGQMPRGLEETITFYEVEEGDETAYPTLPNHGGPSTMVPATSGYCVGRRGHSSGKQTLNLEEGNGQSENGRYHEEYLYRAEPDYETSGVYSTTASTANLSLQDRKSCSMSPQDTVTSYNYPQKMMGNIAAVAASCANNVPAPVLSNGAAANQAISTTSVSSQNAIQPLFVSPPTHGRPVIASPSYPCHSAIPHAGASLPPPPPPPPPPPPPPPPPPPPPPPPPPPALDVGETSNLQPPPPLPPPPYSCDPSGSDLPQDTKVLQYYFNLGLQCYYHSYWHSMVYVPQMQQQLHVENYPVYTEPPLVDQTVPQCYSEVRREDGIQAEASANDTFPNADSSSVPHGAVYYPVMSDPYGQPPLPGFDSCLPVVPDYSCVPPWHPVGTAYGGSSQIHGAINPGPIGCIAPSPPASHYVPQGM
Summary of the method: (§1)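 HEK293T lysate in Tris/CHAPS/IGEPAL buffer with protease inhibitors (495 µg per sample) was given fragment at 200 µM or vehicle for 3 h, in triplicate. It then received Biotin-Ahx-Ub-VS at 0.5 µM final for 1 h. Labelled DUBs were NeutrAvidin-enriched, digested with LysC and trypsin, and run by diaPASEF LC-MS/MS. Values are average log2 fragment/vehicle ratios by unpaired t-test on global-median-normalised Spectronaut quantities of proteins with ≥2 unique peptides.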

[2] = biological target: ATXN3 (UniProt P54252)
Sequence of ATXN3 (P54252 whole entry): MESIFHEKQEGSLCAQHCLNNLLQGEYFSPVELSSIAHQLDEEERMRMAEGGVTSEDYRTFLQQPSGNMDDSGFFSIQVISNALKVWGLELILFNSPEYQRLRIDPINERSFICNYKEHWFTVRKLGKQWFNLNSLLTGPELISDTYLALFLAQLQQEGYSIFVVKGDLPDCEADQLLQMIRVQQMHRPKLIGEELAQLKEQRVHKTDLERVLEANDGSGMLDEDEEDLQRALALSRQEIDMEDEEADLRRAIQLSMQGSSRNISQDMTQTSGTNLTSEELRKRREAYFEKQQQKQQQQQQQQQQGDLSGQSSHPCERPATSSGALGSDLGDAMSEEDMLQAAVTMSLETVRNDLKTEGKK
Summary of the method: as §1

[3] = biological target: T2, BAP1 (UniProt Q92560)
T2 sequence (whole entry): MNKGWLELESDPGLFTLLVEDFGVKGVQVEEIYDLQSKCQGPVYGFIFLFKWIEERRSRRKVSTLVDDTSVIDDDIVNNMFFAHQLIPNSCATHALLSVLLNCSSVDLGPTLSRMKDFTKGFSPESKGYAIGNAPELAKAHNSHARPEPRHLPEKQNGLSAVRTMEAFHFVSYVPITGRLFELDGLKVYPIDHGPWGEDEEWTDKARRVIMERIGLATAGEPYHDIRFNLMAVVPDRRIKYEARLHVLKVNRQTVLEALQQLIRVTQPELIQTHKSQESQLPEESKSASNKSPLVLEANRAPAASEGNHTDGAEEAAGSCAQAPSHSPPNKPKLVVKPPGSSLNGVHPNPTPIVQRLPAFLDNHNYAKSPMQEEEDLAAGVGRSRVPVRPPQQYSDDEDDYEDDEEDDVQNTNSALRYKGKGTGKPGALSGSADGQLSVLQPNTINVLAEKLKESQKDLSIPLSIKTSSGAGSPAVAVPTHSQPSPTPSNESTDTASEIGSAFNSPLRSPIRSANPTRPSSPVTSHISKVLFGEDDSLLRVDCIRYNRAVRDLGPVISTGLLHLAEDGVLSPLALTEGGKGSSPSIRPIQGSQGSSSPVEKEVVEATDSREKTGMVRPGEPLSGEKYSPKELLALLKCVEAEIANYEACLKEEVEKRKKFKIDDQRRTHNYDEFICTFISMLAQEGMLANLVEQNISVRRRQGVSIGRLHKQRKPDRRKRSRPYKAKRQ
Summary of the method: as §1

[4] = biological target: EIF3F (UniProt O00303)
Sequence of EIF3F (O00303 whole entry): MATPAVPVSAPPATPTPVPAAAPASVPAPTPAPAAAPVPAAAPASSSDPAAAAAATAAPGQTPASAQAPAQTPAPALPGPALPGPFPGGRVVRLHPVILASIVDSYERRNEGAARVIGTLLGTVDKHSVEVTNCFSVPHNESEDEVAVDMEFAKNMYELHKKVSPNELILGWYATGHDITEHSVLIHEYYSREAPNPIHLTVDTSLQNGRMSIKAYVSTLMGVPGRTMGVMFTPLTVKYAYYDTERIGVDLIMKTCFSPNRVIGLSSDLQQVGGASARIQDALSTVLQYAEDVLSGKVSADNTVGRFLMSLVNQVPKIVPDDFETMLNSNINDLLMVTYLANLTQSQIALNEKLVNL
Summary of the method: as §1

[5] = biological target: EIF3H (UniProt O15372)
Sequence of EIF3H (O15372 whole entry): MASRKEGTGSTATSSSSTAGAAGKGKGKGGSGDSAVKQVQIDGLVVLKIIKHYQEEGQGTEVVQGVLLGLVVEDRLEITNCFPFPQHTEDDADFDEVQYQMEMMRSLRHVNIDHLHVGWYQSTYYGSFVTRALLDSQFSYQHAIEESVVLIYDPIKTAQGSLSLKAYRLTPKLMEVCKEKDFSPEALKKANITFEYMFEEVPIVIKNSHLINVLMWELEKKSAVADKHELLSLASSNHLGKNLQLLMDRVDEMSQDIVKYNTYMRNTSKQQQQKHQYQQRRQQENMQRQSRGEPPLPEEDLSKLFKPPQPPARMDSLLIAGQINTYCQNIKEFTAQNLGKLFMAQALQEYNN
Summary of the method: as §1

[6] = biological target: T3, FAM105A (UniProt Q9NUU6)
T3 sequence (whole entry): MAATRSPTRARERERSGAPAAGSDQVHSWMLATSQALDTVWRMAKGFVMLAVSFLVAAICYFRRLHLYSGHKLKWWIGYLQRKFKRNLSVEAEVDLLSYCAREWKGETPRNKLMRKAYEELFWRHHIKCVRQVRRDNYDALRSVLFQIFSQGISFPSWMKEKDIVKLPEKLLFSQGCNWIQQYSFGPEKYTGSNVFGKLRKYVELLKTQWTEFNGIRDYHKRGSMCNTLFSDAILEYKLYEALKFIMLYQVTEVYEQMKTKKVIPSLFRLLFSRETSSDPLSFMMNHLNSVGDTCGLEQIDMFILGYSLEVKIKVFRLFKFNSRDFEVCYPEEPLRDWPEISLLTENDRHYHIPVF
Summary of the method: as §1

[7] = biological target: OTUB1 (UniProt Q96FW1)
Sequence of OTUB1 (Q96FW1 whole entry): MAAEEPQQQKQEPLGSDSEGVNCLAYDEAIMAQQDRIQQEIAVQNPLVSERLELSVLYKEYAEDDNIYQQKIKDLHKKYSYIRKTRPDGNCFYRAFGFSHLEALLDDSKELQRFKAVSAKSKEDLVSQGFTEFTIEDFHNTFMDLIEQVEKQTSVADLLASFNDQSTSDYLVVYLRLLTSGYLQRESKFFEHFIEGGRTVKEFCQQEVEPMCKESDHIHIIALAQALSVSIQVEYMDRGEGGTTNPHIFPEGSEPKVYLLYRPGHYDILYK
Summary of the method: as §1

[8] = biological target: T4, OTUD4 (UniProt Q01804)
T4 sequence (whole entry): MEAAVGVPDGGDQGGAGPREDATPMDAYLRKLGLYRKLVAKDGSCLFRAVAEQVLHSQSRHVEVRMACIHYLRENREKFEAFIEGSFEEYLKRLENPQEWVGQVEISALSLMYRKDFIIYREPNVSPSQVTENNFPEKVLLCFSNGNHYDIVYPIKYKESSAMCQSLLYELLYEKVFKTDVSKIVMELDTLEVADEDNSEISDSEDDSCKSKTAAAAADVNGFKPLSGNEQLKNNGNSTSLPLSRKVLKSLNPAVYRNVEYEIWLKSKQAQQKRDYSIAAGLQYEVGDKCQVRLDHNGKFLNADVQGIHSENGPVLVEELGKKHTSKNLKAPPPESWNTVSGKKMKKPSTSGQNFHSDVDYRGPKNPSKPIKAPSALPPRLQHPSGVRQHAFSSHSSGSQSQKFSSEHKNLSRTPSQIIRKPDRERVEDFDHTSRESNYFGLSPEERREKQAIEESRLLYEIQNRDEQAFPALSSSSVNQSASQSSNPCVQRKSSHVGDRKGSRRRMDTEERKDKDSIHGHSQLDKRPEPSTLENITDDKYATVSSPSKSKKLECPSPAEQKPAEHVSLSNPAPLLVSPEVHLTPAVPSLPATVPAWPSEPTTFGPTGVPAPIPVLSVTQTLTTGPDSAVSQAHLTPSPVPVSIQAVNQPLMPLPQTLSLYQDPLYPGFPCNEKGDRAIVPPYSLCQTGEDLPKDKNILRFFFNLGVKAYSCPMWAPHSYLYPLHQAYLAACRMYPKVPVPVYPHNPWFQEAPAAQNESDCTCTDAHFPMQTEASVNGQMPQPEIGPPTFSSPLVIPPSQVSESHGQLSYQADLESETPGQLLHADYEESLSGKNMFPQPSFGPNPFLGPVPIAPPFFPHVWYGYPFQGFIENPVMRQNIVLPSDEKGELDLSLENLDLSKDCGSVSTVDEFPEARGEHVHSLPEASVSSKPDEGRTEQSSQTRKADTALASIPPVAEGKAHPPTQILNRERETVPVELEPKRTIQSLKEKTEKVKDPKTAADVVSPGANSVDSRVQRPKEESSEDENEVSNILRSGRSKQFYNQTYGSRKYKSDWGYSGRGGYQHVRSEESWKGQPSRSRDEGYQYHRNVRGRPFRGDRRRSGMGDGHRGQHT
Summary of the method: as §1

[9] = biological target: T5, OTUD5 (UniProt Q96G74)
T5 sequence (whole entry): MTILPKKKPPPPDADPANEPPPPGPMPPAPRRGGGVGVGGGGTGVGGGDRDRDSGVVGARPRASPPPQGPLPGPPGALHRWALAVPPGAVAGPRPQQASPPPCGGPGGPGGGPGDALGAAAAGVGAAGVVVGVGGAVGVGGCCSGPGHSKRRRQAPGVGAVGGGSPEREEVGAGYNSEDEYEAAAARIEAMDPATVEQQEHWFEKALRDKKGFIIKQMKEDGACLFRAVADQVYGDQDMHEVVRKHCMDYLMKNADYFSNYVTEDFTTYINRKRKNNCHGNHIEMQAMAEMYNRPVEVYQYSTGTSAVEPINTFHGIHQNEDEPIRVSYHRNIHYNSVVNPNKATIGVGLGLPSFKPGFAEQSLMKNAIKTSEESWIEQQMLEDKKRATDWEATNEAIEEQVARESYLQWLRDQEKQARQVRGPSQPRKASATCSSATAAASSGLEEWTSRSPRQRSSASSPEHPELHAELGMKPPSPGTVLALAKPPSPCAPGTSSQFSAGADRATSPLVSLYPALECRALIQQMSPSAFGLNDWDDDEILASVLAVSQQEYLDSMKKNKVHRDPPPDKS
Summary of the method: as §1

Measured: log2 ratio of Biotin-Ahx-Ub-VS probe labelling

O=C(CCl)N1CC2(CCOCC2)C1
inactive: [1] -0.597 | [2] -0.356 | [3] -0.382 | [4] 0.0073 | [5] 0.061 | [6] -0.00776 | [7] -0.183 | [8] -0.122 | [9] -0.493
